Only some compounds are listed: those with a hit (about 19% of all), similar ones and a draw of the others.
IL-1B inflam inh – qHTS for Inhibitors of Inflammasome Signaling: IL-1-beta AlphaLISA Primary Screen; THP-1 LPS/ATP IL-1B secretion, AlphaLISA, 16 h; hits give low values; activity change, % at 57.5 µM; 4.7% of 360,000 active; AID 743279, 2014; in the data active means activity change below about -50%; inconclusive means mostly about -30% to -49%
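THP-1 cells pretreated 1 hr with compounds (up to 57.5 uM final), then stimulated with LPS (250 ng/mL final) plus ATP (1.25 mM final); secreted IL-1B measured by AlphaLISA after 16 hr, decreased signal indicating inhibition.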
DT40 TDP1 no CPT – qHTS for Inhibitors of human tyrosyl-DNA phosphodiesterase 1 (TDP1): qHTS in cells in absence of CPT. DT40 Tdp1-/- hTDP1 cells, no CPT, ATP luminescence, 48 h. Potency, µM (titrated, usually from 46.2 µM), inactives show at the top dose activity change, negative = growth inhibition, most hits filed as inhibitors. 15% of 420,000 active. AID 686978, 2013; further: potency means the concentration at half of the fitted maximal effect; nearly all actives have a fitted effect of over 55% in size
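Chicken DT40 Tdp1-/- cells complemented with human TDP1, screened without camptothecin (DMSO vehicle only), 400 cells/well. Compounds pin-transferred, cells incubated at 37 °C for at least 48 hr. Growth read as ATP-dependent luminescence (CellTiter-Glo, 30 min at RT).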
HT1080NT lethal – qHTS for induction of synthetic lethality in tumor cells producing 2HG: qHTS for the HT-1080-NT fibrosarcoma cell line; 1.6% of 360,000 active; HT-1080-NT fibrosarcoma viability, CellTiter-Glo ATP luminescence, 48 h; Potency, µM (series often up to 46.1 µM), for inactives: top-dose activity, negative = less viability, most hits filed as cytotoxic;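 further: NT is the 2HG producing partner of a matched IDH1 knockdown line; potency means the concentration at half of the fitted maximal effect; 0% = DMSO-treated cells and -100% = media-only wells without cells; nearly all actives have a fitted effect of over 55% in size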
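Compounds were tested in concentration-response format on HT-1080-NT cells for 48 hours at 37 degrees C. Cell viability came from CellTiter-Glo luminescence; curves were classified by r2, response magnitude and activity.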
DT40 TDP1 CPT – qHTS for Inhibitors of human tyrosyl-DNA phosphodiesterase 1 (TDP1): qHTS in cells in presence of CPT. AID 686979, 2013. 12% of 420,000 active. chicken DT40 Tdp1-/-;hTDP1 cells + 20 nM CPT, ATP luminescence, 48 h. Potency, µM (series often up to 46.2 µM), without a hit: top-dose activity change, negative = growth inhibition, most hits filed as inhibitors; further: potency means the concentration at half of the fitted maximal effect; nearly all actives have a fitted effect of over 55% in size
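Chicken DT40 Tdp1-/- cells stably complemented with human TDP1 were seeded at 400 cells/well in medium containing 20 nM camptothecin, exposed to pin-transferred compounds, and grown at 37 °C for at least 48 hr. Viability was read as ATP luminescence.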
HT1080 IDH1KD tx – qHTS for induction of synthetic lethality in tumor cells producing 2HG: qHTS for the HT-1080-IDH1KD cell line; 2% of 360,000 active; Potency, µM (doses to about 46.1 µM), without a hit: at the top dose activity, negative = toxicity, usual class: cytotoxic; HT-1080 IDH1 knockdown viability, ATP luminescence, 48 h;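 further: potency means the concentration at half of the fitted maximal effect; 0% = DMSO wells and -100% = cell-free medium wells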
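Using the IDH1-knockdown HT-1080 line run in the same batch and compound series as the NT line, viability after 48 h at 37 °C was determined by CellTiter-Glo luminescence and expressed as % activity.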
* marks the source's active call; other numbers are inactive results; i = inactive; ? = inconclusive; . = no result given; ! = not confirmed by another sample; [ ] = another dose, or the depositor's remark. Unless noted, the call rests on the fitted dose curve; in most records, active means well fitted curve in the direction sought with a large enough effect; inconclusive means small, poorly fitted or top-dose-only effect, or another doubt; inactive means no such curve, though single readings can be large; an effect the other way counts as inactive or inconclusive. Unless noted, on the % scale 0 is the no-effect control and ±100 the full control effect.

SMILES | IL-1B inflam inh | DT40 TDP1 no CPT | HT1080NT lethal | DT40 TDP1 CPT | HT1080 IDH1KD tx
Cc1c(-c2ccccc2)[nH]n2c(=O)c3c(nc12)CCCC3 | -24 | -5% | 9% | 1% | -2%
Cc1ccc(S(=O)(=O)N(C)C[C@H]2OCCCC[C@@H](C)Oc3ccc(NC(=O)Cc4ccccc4)cc3C(=O)N([C@H](C)CO)C[C@@H]2C)cc1 | -5 | ? | 2% | ? | -8%
COC(=O)[C@@H](Cc1ccccc1)NC(=O)NCCc1c[nH]c2ccccc12 | -98* | ? | -27% | -1% | ?
COc1ccc(C2=NNC(c3cccnc3)=Nc3ccc(OC)cc32)cc1 | -14 | ? | -18% | ? | -11%
CC(=O)Nc1ccc(S(=O)(=O)NNc2cccc(C)c2)cc1 | 12 | ? | -30% | 23µM* | -17%
CCOc1ccc2[nH]c(=O)c(C(c3nnnn3Cc3ccco3)N3CCCC(C)C3)cc2c1 (centres undefined) | -18 | -26% | -3% | ? | 1%
CCc1ccc(C#CC2=CC(=O)CC(C)(C)C2)cc1 | ? | ? | -4% | ? | -11%
CCOc1ccc(NC(=O)C2CCCN(S(=O)(=O)c3cccc4nsnc34)C2)cc1 (centres undefined) | 13 | 16µM* | 15% | 23µM* | 5%
O=C(COC(=O)c1ccc(O)cc1O)Nc1cc(-c2ccccc2)nn1-c1ccccc1 | -58* | 18µM* | ? | ? | ?
COc1ccc(CCNC(=S)Nc2cccc(C)c2)cc1 | 1 | 16µM* | -11% | ? | -7%
CSc1nc(N2CCN(c3ccccc3)CC2)cc(N2CCN(c3ccccc3)CC2)n1 | -2 | -25% | 17% | -1% | 29%
COc1ccccc1CN1CC(C(=O)NCc2ccc(SC)cc2)CCC1=O (centres undefined) | i | 4% | 10% | 12% | 3%
CCCc1ccc2oc(C(=O)N(Cc3ccncc3)CC3CCCO3)c(C)c2c1 (centres undefined) | -85* | 18µM* | ? | ? | ?
Cn1ccnc1Sc1cc(NCCCO)c([N+](=O)[O-])c2nonc12 | -101* | 5.2µM* | 4.1µM* | 3.3µM* | ?
COc1cccc(N2C(=O)CC(Sc3nc(C)cc(C)n3)C2=O)c1 (centres undefined) | 33 | 6% | 1% | 1% | ?
CN(C)C(=O)c1cccc(-c2cnc3c(NC=O)cc(-c4cccc(C(F)(F)F)c4)cn23)c1 | 0 | 8.2µM* | 23µM* | 8.2µM* | 18µM*
O=C1CC[C@@H](O)CCN1CC[C@H](Sc1ccccc1)c1ccccc1 | 5 | ? | -15% | ? | 1%
COc1cccc(/C=N/N2CCOCC2)c1O | -18 | 2% | 4% | 3% | 4%
O=C(CSc1nnc(-c2cc3ccccc3cc2O)n1Cc1ccco1)N1CCc2ccccc2C1 | -71* | ? | ? | ? | ?
CCN(CCCNC(=O)CNC(=O)c1nn(-c2ccc(OC)c(OC)c2)c(=O)c2ccccc12)c1ccccc1 | ? | 18µM* | -19% | ? | -10%
O=C(Nc1ccc(Br)cc1)Nc1ccccc1Cl | ? | 10µM* | -12% | 15µM* | -12%
COCCCNc1nc(NCc2cccc(Cl)c2)c2cnn(C)c2n1 | . | 18µM* | . | ? | .
COCC(=O)N(C)c1nnc(-c2ccc([N+](=O)[O-])cc2)s1 | -58* | 2% | 0% | -29% | 20%
COC(=O)N1CCC2(CC1)CN(C(=O)Nc1cccc(C#N)c1)C2 | . | 2% | . | -10% | .
COc1ccc(NC(=O)/C(C#N)=C/C=C/c2ccco2)cc1 | -67* | 9.2µM* | ? | 8.2µM* | ?
SMILES | IL-1B inflam inh | DT40 TDP1 no CPT | HT1080NT lethal | DT40 TDP1 CPT | HT1080 IDH1KD tx
Oc1ccc(N=Cc2cc(Br)c(N3CCOCC3)o2)cc1 | 0 | 21µM* | 4% | ? | 6%
O=C(/C=C/c1ccco1)NC(=S)Nc1ccc(Cl)cn1 | 42 | -2% | 9% | -25% | -1%
CCCC(=O)N(c1ccc2oc(C)c(C(C)=O)c2c1)S(=O)(=O)c1ccc(C)c([N+](=O)[O-])c1 | 9 | 16µM* | 14% | 18µM* | 11%
CCOCCn1cnc2sc(C(=O)NCCCN3CCOCC3)c(C)c2c1=O | -6 | 15% | 7% | 4% | 6%
CN(C)CCOc1ccccc1Cc1ccccc1 (tested in a mixture with another compound) | . | -22% | . | -21% | .
CCCC(=O)N(c1ccc2oc(C)c(C(C)=O)c2c1)S(=O)(=O)c1ccc(C(=O)O)cc1 | 8 | ? | 0% | -12% | 2%
Cc1ccc(S(=O)(=O)c2nc(S(C)(=O)=O)sc2N2CCOCC2)cc1 | -59* | 10% | 0% | -20% | -6%
COc1cccc(-c2cnc3c(NC=O)cc(-c4ccc(O)c(OC)c4)cn23)c1 | 40 | 2.3µM* | ? | -89% | ?
COc1ccc(C(=O)c2ccccc2)cc1Br | -53* | 0% | 4% | -17% | 8%
CCCCn1c(SCC(=O)c2ccccc2)nc2c1c(=O)[nH]c(=O)n2C | -4 | ? | -11% | ? | -8%
CCO[C@H]1OC(C(=O)NC2CC2)=C[C@@H](C2CC2)[C@@H]1CCCO | 18 | 2% | 4% | 4% | 13%
COC(=O)c1ccccc1NC(=S)NC(=O)c1ccccc1C | -8 | -20% | 7% | 23µM* | ?
CCOc1cccc2sc(N(CCN(C)C)C(=O)c3cc4ccccc4cc3OC)nc12 | -58* | ? | ? | 23µM* | 21µM*
CCOC(=O)c1cc(-c2ccc(OC)cc2)n(CCC(=O)Nc2cccc(C(C)=O)c2)c1C | . | 15µM* | . | 16µM* | .
NC1(C(=O)O)CCc2cc(P(=O)(O)O)ccc21 (centres undefined) | . | -15% | . | 3% | .
COc1cc(-c2nc3ccc(N4CCN(C)CC4)cc3[nH]2)cc(OC)c1OC | -52* | ? | 0% | ? | -12%
O=C(Nc1cccnc1)c1ccc(N2CCCC2)c([N+](=O)[O-])c1 | -27 | -29% | 11% | 3% | 5%
Cc1cccc(C(=O)OCCN2CCOCC2)c1 | 9 | -2% | 21% | 6% | 13%
COc1cc(-c2cccc(Cl)c2)cc2c1OCCN(C(=O)CCn1ccc(C)n1)C2 | . | ? | . | 1%[9.04 µM] | .
COc1ccc(-c2cc(C(F)(F)F)n3nc(C(=O)O)cc3n2)cc1OC | -3 | -21% | -1% | 4% | -8%
COc1ccc(CNC(=O)CN(C)S(=O)(=O)c2ccc3c(c2)c(=O)n(C)c(=O)n3C)cc1 | 28 | 16µM*! | 0% | ? | 1%
